The list is not random: actives were taken first. Their share in the collection is about 10%.
HP1b chromo inh – HTS for Inhibitors of HP1-beta Chromodomain Interactions with Methylated Histone Tails; AlphaScreen HP1-beta / biotin-H3K9me3 peptide binding; Potency, µM (highest dose often 114 µM), inactives show top-dose activity change, negative = inhibition, most hits filed as inhibitors; 0.56% of 390,000 active; note: nearly all actives have a fitted effect of over 70% in size
Target sequence (P83916 whole entry, looked up): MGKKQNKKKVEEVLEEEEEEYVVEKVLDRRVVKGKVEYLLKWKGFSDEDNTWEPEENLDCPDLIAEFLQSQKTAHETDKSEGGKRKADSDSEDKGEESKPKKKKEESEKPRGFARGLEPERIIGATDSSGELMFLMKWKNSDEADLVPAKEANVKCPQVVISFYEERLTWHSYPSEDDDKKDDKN
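AlphaScreen: HP1-beta (50 nM) preformed 30 min with biotin-H3(1-18)K9me3 peptide (50 nM) in PBS pH 7.4, 0.01% Tween-20. Compound added for 30 min at RT, then streptavidin donor/nickel chelate acceptor beads (10 ug/mL) for 30 min.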
JMJD2A Tudor inh – qHTS Assay for Inhibitors of JMJD2A-Tudor Domain; 4.4% of 390,000 active; Potency, µM (top dose mostly 114 µM), without a hit: at the highest dose activity change, negative = inhibition, usual class: inhibitors; AID 504339, 2011; AlphaScreen JMJD2A-Tudor / H3K4me3 peptide binding; note: % is set by controls: 0 for no effect and ±100 for the full control effect; nearly all actives have a fitted effect of over 50% in size
GLS inh – qHTS for Inhibitors of Glutaminase (GLS). 0.21% of 410,000 active. GLS enzymatic activity, qHTS titration. Potency, µM (top dose mostly 45.5 µM), inactives show at the highest dose activity change, negative = inhibition, most hits filed as inhibitors. Glutaminase kidney isoform, mitochondrial (Homo sapiens), O94925; note: % is set by controls: 0 for no effect and ±100 for the full control effect
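Human kidney-isoform GLS in 45 mM KH2PO4 pH 8.2, 0.02% Tween-20, with compound, started with 1mM L-Glutamine (added stock). Glutamate oxidase/HRP/Amplex red coupled fluorescence read at start and after 30 min at RT.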
G9a inh – qHTS Assay for Inhibitors of Histone Lysine Methyltransferase G9a. G9a H3K9 monomethylation, AlphaScreen, 2 h. Potency, µM (top dose mostly 102 µM), inactives show at the highest dose activity, negative = inhibition, actives largely listed as inhibitors. 8.8% of 350,000 active; note: % is set by controls: 0 for no effect and ±100 for the full control effect; nearly all actives have a fitted effect of over 75% in size
Target sequence (Q96KQ7 913-1193 limits assumed): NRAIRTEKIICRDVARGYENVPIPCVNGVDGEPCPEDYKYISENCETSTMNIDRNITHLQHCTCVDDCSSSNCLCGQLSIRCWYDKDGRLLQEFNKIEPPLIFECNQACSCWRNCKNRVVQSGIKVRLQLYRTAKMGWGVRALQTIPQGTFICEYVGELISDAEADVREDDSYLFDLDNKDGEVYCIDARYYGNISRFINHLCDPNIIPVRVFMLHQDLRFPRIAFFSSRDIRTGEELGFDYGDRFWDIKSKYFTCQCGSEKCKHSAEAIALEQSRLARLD
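Using a bead-based AlphaScreen, monomethylated H3K9 product from 2 h room-temperature reactions (G9a 20 nM, peptide 500 nM, SAM 20 uM) was detected with 0.5 ug/mL rabbit anti-H3K9me1 antibody.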
BAZ2B block – qHTS Assay for Inhibitors of BAZ2B. Potency, µM (highest dose often 114 µM), for inactives: at the top dose activity change, negative = inhibition, hits mostly inhibitors. AID 504333, 2011. Bromodomain adjacent to zinc finger domain protein 2B (Homo sapiens), Q9UIF8. AlphaScreen BAZ2B-H3K14Ac peptide displacement. 4.4% of 360,000 active; note: % is set by controls: 0 for no effect and ±100 for the full control effect; nearly all actives have a fitted effect of over 60% in size
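AlphaScreen luminescence quantifies BAZ2B engagement of H3K14Ac peptide; the protein and biotinylated peptide are both at 50 nM final, buffer PBS pH 7.4 with 0.01% Tween-20, all steps at room temperature.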
Active calls of the source: *; ? = inconclusive; . = no result given; [ ] = another dose, or the depositor's remark. Calls come from the whole dose curve; as a rule, active = well fitted curve in the direction sought with a large enough effect; inconclusive = small, poorly fitted or top-dose-only effect, or another doubt; inactive = no such curve, though single readings can be large; an effect the other way counts as inactive or inconclusive. Potency is the fitted concentration of half-maximal effect.

SMILES	HP1b chromo inh	JMJD2A Tudor inh	GLS inh	G9a inh	BAZ2B block
COC(=O)C1=C(C(=O)OC)C(C(=O)OC)C(C(=O)OC)C(C(=O)OC)(C(=O)OC)C(C(=O)OC)=C1C(=O)OC (stereo unspecified)	50µM*	89µM*	9%	.	.
COc1ccccc1Cn1c(=S)[nH]c2ccccc2c1=O	68%	-9%	20µM*	15%	-1%
CCC1Sc2ccc(S(=O)(=O)CCC(=O)Nc3ccc(C(=O)OC)cc3)cc2NC1=O (stereo unspecified)	?	20µM*	4%	11%[59 µM]	?
Cc1cc(C)nc(Nc2ccc(N3CCOCC3)cc2)n1	1%	-19%	35%	50µM*	-38%
CSc1nnc(Cc2cc(=O)[nH]c(=O)[nH]2)n1-c1cc(C)ccc1C	23%	-17%	?	?	-4%
COc1ccc2c(=O)c3c(=O)n(Cc4ccccc4)c(C(C)C)nc3oc2c1	11%	-10%	3%	.	.
CN1/C(=C\C=Nc2ccc3ccccc3c2)C(C)(C)c2ccccc21	.	.	.	1.8µM*	-35%
COc1ccc(-c2nc(C#N)c(N3CCC(C)CC3)o2)cc1	-21%	?	-2%	14µM*	5µM*
O=C1CCCN1CCC1CCN(C2CC(=O)N(Cc3ccc(N4CCCC4=O)cc3)C2=O)CC1 (stereo unspecified)	38%	-5%	-6%	?	-5%
COc1ccc(CN=Cc2[nH]c3ccc(Br)c(Cl)c3c2O)cc1	?	?	0%	4µM*	45µM*
CCCOc1ccc(N2C(=O)CC(NCC#N)C2=O)cc1 (stereo unspecified)	18%	-3%	-6%	60%	1%
O=C(NCC1CCCO1)C1c2ccccc2Oc2ccccc21 (stereo unspecified)	31%	-5%	1%	28%	-7%
CCc1ccccc1NC(=O)CN1CCN(C(=O)CCC(=O)N2CCC(c3ccccc3)=N2)CC1	26%	1%	12%	18%[2.33 µM]	2%
Cc1cccc(OCC(=O)Nc2ccc3c(c2)nc(CCN2CCN(c4ccccn4)CC2)n3C)c1	10%	?	5%	.	?
C/C(=N\NC(N)=S)c1ccc(-n2ccnc2)cc1	18%	-19%	19%	?	-20%
CCOC(=O)c1c(C)[nH]c(C)c1C(=O)CSc1nnc(-c2ccncc2)n1Cc1ccccc1	-1%	-22%	6%	56µM*	?
COc1cc(/C=N/N=C2\CC3CCC2(C)C3(C)C)ccc1O (stereo unspecified)	-7%	-20%	9%	-4%[59 µM]	-30%
CCOC(=O)c1sc(NC(=O)c2ccccc2)cc1C	29%	-2%	2%	-17%	-1%
CCOC(=O)c1ccccc1NC(=O)CSc1cc(C)[nH]c(=O)n1	27%	-1%	2%	-3%[59 µM]	0%
CCOC(=O)c1c(C)oc2ncnc(N3CCN(c4ccccc4OC)CC3)c12	31%	-23%	7%	?	-4%[57.1 µM]
O=C(NCCS(=O)(=O)N1CCN(c2ccccc2F)CC1)C(c1ccccc1)c1ccccc1	22%[57 µM]	-1%	6%	-5%[59 µM]	4%
CN(C)CCNc1cc(-c2ccncc2)nc2ccccc12	67%	-13%	-1%	22µM*	?
CC1(C)CC(=O)C2=C(C1)NC(Nc1nc3ccccc3o1)=NC2c1ccccc1 (stereo unspecified)	20%[57 µM]	-2%[57.1 µM]	.	.	.
COc1cc(OC)c2c(c1C(CCN1CCCC(C)C1)c1ccc(N(C)C)cc1)OC(=O)CC2c1ccc(N(C)C)cc1 (stereo unspecified)	?	8.9µM*	.	.	.
Cc1cc(C)c2nc(N(CCN(C)C)C(=O)c3ccc4ccccc4c3)sc2c1	-12%	40µM*	5%	40µM*	?
SMILES	HP1b chromo inh	JMJD2A Tudor inh	GLS inh	G9a inh	BAZ2B block
Cc1ccc(-n2nnnc2CNC(=O)c2ccccc2F)cc1C	29%[57 µM]	0%	3%	-2%[59 µM]	3%
CCOC(=O)C1CCC(CN(Cc2ccc(OC)cc2)S(=O)(=O)c2ccc(F)c(C(=O)Nc3cc(Cl)ccc3OC)c2)CC1 (stereo unspecified)	30%	-32%	0%	1%[59 µM]	-16%
CCOc1ccc(NC(=O)CN(C)C(=O)c2ccncc2)cc1OCC	46%	-5%	-3%	40µM*	-35%
CCCCN(C(=O)c1ccccc1Cl)C(CC(C)C)c1nc2ccccc2[nH]1 (stereo unspecified)	.	.	-3%	.	.
O=C1c2sc3nc4ccccc4n3c2C(=O)N1c1ccccc1Cl	?	-25%	6%	1.4µM*	?
CC(C)(C)c1ccc(-c2nnc(SCC(=O)NC3CCS(=O)(=O)C3)n2N)cc1 (stereo unspecified)	9%	-24%	-12%	20µM*	.
O=C(CSc1nc2c(cnn2-c2ccccc2)c(=O)[nH]1)N1CCOCC1	-4%	-18%[11.4 µM]	?	-46%[0.0925 µM]	-4%
COC(=O)c1cc2occc2n1CC(=O)Nc1ccc(N(C)C)cc1	14%	-23%	25%	?	-35%
COc1ccc(N2CCN(C(=O)c3cc(-c4cccs4)nc4ccccc34)CC2)cc1	-31%	?	-4%	22µM*	?
CC(C)CCOP(=O)(c1ccc(N(C)C)cc1)C(O)c1ccc(C(C)C)cc1 (stereo unspecified)	18%	-20%	2%	-6%[2.33 µM]	-25%
Cc1cccc(-c2n[nH]c(=S)n2/N=C/c2cccs2)c1	9%	22µM*	-29%	0.71µM*	-26%
C#CCOCCOCCOCCNc1nc(N2CCN(C(=O)CCCCCCCCCCNC(=O)Cn3cc(CCCCCN)nn3)CC2)nc(N2CCN(C(=O)CCCCCCCCCCNC(=O)[C@H](CO)n3cc(CCCCCN)nn3)CC2)n1	3%	?	-10%	2%[2.33 µM]	?
COCCNC(=S)N/N=C(\C)c1ccccc1O	27%	-10%	25%	22%[59 µM]	10µM*
COc1ccc(OC)c(C2(O)CSC(=Nc3cccnc3)N2Cc2ccco2)c1 (stereo unspecified)	27%	-20%[57.1 µM]	1%	-39%	63µM*
Cc1ccc2[nH]c3c(N4CCN(Cc5ccc6c(c5)OCO6)CC4)ncnc3c2c1	.	.	.	50µM*	?
CCOC(=O)c1c(C)cc2c(CO)n[nH]c(=O)c2c1C	.	.	9%	.	.
CCN1CCN(CCNC(=O)c2ccc3c(c2)N(Cc2ccc(F)cc2)C(=O)/C(=C/c2ccccc2)S3)CC1	?	?	5%	?	40µM*
CCOC(=O)CCc1c(C)nc2cc(-c3cc(OC)cc(OC)c3)[nH]n2c1=O	35%	-13%	1%	9%[59 µM]	.
COc1ccccc1/C=C/C=N/n1c(-c2ccc(F)cc2)n[nH]c1=S	-1%	-23%	7%	4µM*	-16%
Cc1ccc(C(c2nnnn2C2CCCCC2)N(C)C2CCCCC2)cc1 (stereo unspecified)	19%	9%	3%	1.8µM*	4%

Screening data from PubChem.
